Assay results published in PubChem BioAssay AID1159580 (chemical genetic matrix, 2015).
Where “and” joins values, the source holds several entries; their conditions need not be identical. Equal entries are not always repeated. Screen size: about 5,500 compounds; about 2,000 (36%) were called active. Inconclusive results (about 18%) are left out. No stated cut-off is given here; in the data, active means normalized growth mostly below about 0.91 (no sharp cut-off); inconclusive means no clear call, values can overlap the other calls; inactive means mostly above about 0.92. The list shows a part of the results.

Assay: chemical genetic growth profiling, strain panel (AID 1159580);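 further: tested at 20 µM; growth read once vehicle control cultures reached saturation at 30 °C; 1 = growth at the plate median or of vehicle wells; lower values mean less growth of the strain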
Settings: S. cerevisiae deletion strains, growth OD

Measured: normalized growth

CC1=C2CCC3C(CC[C@]4(C)C(=O)CCC34)[C@@]2(C)CCC1=O (some centres not stated)
inactive: locus YAL013W, strain DEP1, active compounds read low 0.961 | locus YAL026C, strain drs2, active compounds read low 0.978 | locus YAL030W, strain snc1, active compounds read low 0.993 | locus YBL061C, strain skt5, active compounds read low 0.997 | locus YBR009C, strain hhf1, active compounds read low 0.956 | locus YBR023C, strain chs3, active compounds read low 0.977 | locus YBR171W, strain sec66, active compounds read low 0.977 | locus YBR229C, strain ROT2, active compounds read low 0.981 | locus YBR231C, strain swc5, active compounds read low 1.04 | locus YBR279W, strain paf1, active compounds read low 0.972 | locus YCL011C, strain gbp2, active compounds read low 0.968 | locus YCL016C, strain dcc1, active compounds read low 0.947 | locus YCL029C, strain bik1, active compounds read low 0.969 | locus YCL061C, strain MRC1, active compounds read low 0.967 | locus YCL069W, strain vba3, active compounds read low 0.983 | locus YCR088W, strain abp1, active compounds read low 1.01 | locus YDL005C, strain med2, active compounds read low 0.993 | locus YDL035C, strain GPR1, active compounds read low 0.922 | locus YDL040C, strain nat1, active compounds read low 0.999 | locus YDL074C, strain BRE1, active compounds read low 0.915 | locus YDL101C, strain DUN1, active compounds read low 0.986 | locus YDL134C, strain PPH21, active compounds read low 0.981 | locus YDL185W, strain tfp1, active compounds read low 0.962 | locus YDR001C, strain nth1, active compounds read low 0.997 | locus YDR069C, strain doa4, active compounds read low 1 | locus YDR101C, strain arx1, active compounds read low 0.982 | locus YDR150W, strain NUM1, active compounds read low 0.986 | locus YDR159W, strain sac3, active compounds read low 0.998 | locus YDR162C, strain NBP2, active compounds read low 0.842 | locus YDR297W, strain sur2, active compounds read low 0.995 | locus YDR318W, strain mcm21, active compounds read low 0.941 | locus YDR334W, strain swr1, active compounds read low 1.01 | locus YDR335W, strain msn5, active compounds read low 0.961 | locus YDR388W, active compounds read low 0.946 | locus YEL003W, strain gim4, active compounds read low 0.971 | locus YEL037C, strain rad23, active compounds read low 0.985 | locus YEL061C, strain CIN8 (second series), active compounds read low 0.992 | locus YEL061C, strain CIN8, active compounds read low 0.967 | locus YER015W, strain faa2, active compounds read low 0.964 | locus YER016W, strain bim1, active compounds read low 0.991 | locus YER110C, active compounds read low 0.957 | locus YER111C, strain swi4, active compounds read low 0.989 | locus YER155C, strain BEM2 (second series), active compounds read low 0.904 | locus YER155C, strain BEM2, active compounds read low 0.997 | locus YER167W, strain BCK2, active compounds read low 0.931 | locus YFR010W, strain ubp6, active compounds read low 1.02 | locus YGL078C, strain dbp3, active compounds read low 0.947 | locus YGL086W, strain mad1, active compounds read low 0.936 | locus YGL167C, strain pmr1, active compounds read low 0.963 | locus YGL173C, strain kem1, active compounds read low 1 | locus YGL227W, strain vid30, active compounds read low 1.01 | locus YGL240W, strain doc1, active compounds read low 0.941 | locus YGL248W, strain PDE1, active compounds read low 0.981 | locus YGL253W, strain hxk2, active compounds read low 0.979 | locus YGR078C, strain PAC10, active compounds read low 0.959 | locus YGR135W, strain pre9, active compounds read low 0.902 | locus YGR229C, strain SMI1, active compounds read low 0.962 | locus YGR252W, strain gcn5, active compounds read low 0.836 | locus YHR013C, strain ard1, active compounds read low 0.943 | locus YHR027C, strain rpn1, active compounds read low 0.995 | locus YHR030C, strain SLT2, active compounds read low 0.975 and 0.95 | locus YHR079C, strain IRE1 (second series), active compounds read low 0.986 | locus YHR079C, strain IRE1, active compounds read low 0.941 | locus YHR094C, strain hxt1, active compounds read low 0.984 | locus YHR129C, strain ARP1, active compounds read low 0.991 | locus YHR142W, strain chs7, active compounds read low 0.92 | locus YHR200W, strain rpn10, active compounds read low 0.955 | locus YIL066C, strain RNR3, active compounds read low 0.937 | locus YIL073C, strain SPO22, active compounds read low 0.861 | locus YIL125W, strain kgd1, active compounds read low 0.971 | locus YIR030C, strain dcg1, active compounds read low 0.971 | locus YJL092W, strain hpr5, active compounds read low 0.992 | locus YJL095W, strain BCK1 (second series), active compounds read low 0.992 | locus YJL095W, strain BCK1, active compounds read low 0.889 and 0.943 | locus YJL115W, strain asf1, active compounds read low 0.985 | locus YJL129C, strain trk1, active compounds read low 0.93 | locus YJL134W, strain LCB3, active compounds read low 0.983 | locus YJL154C, strain vps35, active compounds read low 0.993 | locus YJL164C, strain tpk1, active compounds read low 0.938 | locus YJL166W, strain qcr8, active compounds read low 0.963 | locus YJL168C, strain set2, active compounds read low 0.978 | locus YJL187C, strain SWE1 (second series), active compounds read low 0.985 | locus YJL187C, strain SWE1, active compounds read low 0.989 | locus YJR043C, strain POL32, active compounds read low 0.99 | locus YJR066W, strain TOR1, active compounds read low 0.852
active: locus YAL021C, strain ccr4, active compounds read low 0.899 | locus YBR021W, strain FUR4, active compounds read low 0.798 | locus YDL192W, strain arf1, active compounds read low 0.916 | locus YDR137W, strain rgp1, active compounds read low 0.693 | locus YDR195W, strain ref2 1.15 [resistant] | locus YDR392W, strain spt3, active compounds read low 0.565 | locus YDR502C, strain sam2, active compounds read low 0.895
